# Screens as filed in PubChem.
# Shown are actives, neighbours in structure and some others; about 1.2% of the full set was active somewhere.
# TLR4 MyD88 comp – inhibitors of human TLR4-MyD88 binding; hit rate 0.18% among 200,000; HeLa CL3-4 TLR4/MyD88 BLA complementation, FRET ratio; O00206+Q99836; AID 861; inhibition, % at 8.4 µM; in the data active = inhibition above about 25%
# ABHD5-PLIN5 inh – ABHD5-PLIN5 protein interaction inhibition | Q00G26+Q8WTS1 | Split G. princeps luciferase complementation, luminescence, 4 h | inhibition, % at 4 µM | hit rate 0.78% among 360,000;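 active = inhibition above the mean inhibition across every tested compound plus 3 SD, cut at about 22% in these data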
# NOD2 RIPK2 PPI – NOD2-RIPK2 protein interaction inhibition; CHO BLA complementation NOD2-RIPK2, CCF4 ratio; hit rate 0.38% among 360,000; inhibition, % at 4.98 µM; AID 624267; in the data active = inhibition above about 21%
# TLR9-MyD88 block – blocks human TLR9 binding to MyD88. Q9NR96+Q99836. CHO BLA complementation TLR9-MyD88, CCF4 FRET ratio. inhibition, % at 4.98 µM. hit rate 0.21% among 340,000;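 active = inhibition above the mean over all tested compounds plus 3 SD, cut at about 21% in these data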
# ABHD5-PLIN5 conf – confirmation of human ABHD5-PLIN5 interaction inhibitors; biochemical ABHD5-PLIN5 interaction, luminescence; inhibition, % at 4 µM; AID 651612; shares compounds with ABHD5-PLIN5 inh; hit rate 67% among 2,200; in the data active = inhibition above about 23%
# HNF4 split-luc – active in HNF4 split-luciferase counter-screen for ABHD5-PLIN5 inhibitors; hit rate 77% among 2,200; shares compounds with ABHD5-PLIN5 inh; inhibition, % at 4 µM; AID 651674; HNF4 dimerization, luminescence, biochemical;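 active = mean inhibition across replicate wells exceeding the computed hit threshold, cut at about 13% in these data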;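 also: light from luciferase halves that rejoin when HNF4 fusion proteins dimerize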
# A number is an active result; i = inactive; nt = no result shown.
SMILES,TLR4 MyD88 comp,ABHD5-PLIN5 inh,NOD2 RIPK2 PPI,TLR9-MyD88 block,ABHD5-PLIN5 conf,HNF4 split-luc
COc1ccc(C(=O)NCCNc2nc3ccc(C)cc3cc2C#N)cc1OC,nt,85.5,i,i,i,12.6
COc1ccc(-c2cccc(NC(=O)c3cccs3)c2)nn1,nt,i,i,i,nt,nt
O=c1c(Br)c(N2CCCC2)cnn1-c1ccccc1,i,i,i,i,nt,nt
Cc1cccc(Nc2nc(N3CCOCC3)nc(N3CCOCC3)n2)c1,nt,i,i,i,nt,nt
COc1ccc(CNC(=O)c2cccnc2Sc2ccc(Cl)cc2)cc1,i,88.6,i,i,i,i
Cc1cc(C)c(S(=O)(=O)c2ccc(Cl)cc2)c(Cl)n1,i,i,i,i,nt,nt
O=C(O)COc1ccccc1/C=C1\C(=O)Nc2ccc(Br)cc21,nt,34.1,i,i,41.6,43.8
CC(O)CNc1cc(N)c([N+](=O)[O-])cc1[N+](=O)[O-] (stereo not drawn),i,23.6,i,i,i,i
COc1cc(/C=C/C(=O)c2ccccc2O)cc(OC)c1OC,i,52,i,i,90,84
O=[N+]([O-])c1ccc(COc2ccc(CN3CCCC3)cc2)cc1,nt,i,i,i,nt,nt
COCOc1cc(O)c(C(=O)/C=C/c2ccccc2)c(OCOC)c1,nt,41,i,i,69,63
O=C(NNC(=O)c1ccccc1O)c1cccc(Br)c1,nt,i,i,i,nt,nt
O=c1c(C(c2ccc(O)cc2)c2c(O)nc3n(c2=O)CCS3)c(O)nc2n1CCS2,i,53,i,i,90,79
O=C(C=Cc1cccnc1)c1ccccc1,nt,74,i,i,84,81
COc1ccccc1NC(=O)CC1C(=O)NCCN1C(=O)Nc1ccc(Cl)c(Cl)c1 (stereo not drawn),i,24,i,i,i,i
Cc1nnc(NC(=O)c2nc(S(=O)(=O)Cc3ccccc3)ncc2Cl)s1,nt,33.8,i,i,70.6,51.2
CCOC(=O)c1cc2c(=O)n3ccccc3nc2n(Cc2ccco2)c1=NC(=O)c1cccnc1,i,i,i,i,nt,nt
COc1ccc(NC(=O)C(C2CC2)n2c(=O)c(-c3ccccc3)nc3ccccc32)cc1 (stereo not drawn),nt,i,i,nt,nt,nt
COC(=O)COc1ccc(/C=C2/NC(=O)N(CC(=O)OC)C2=O)cc1,i,i,i,i,nt,nt
Cc1noc(/C=C/c2cccnc2)c1[N+](=O)[O-],nt,37,i,i,48,33
COc1ccc(Cl)cc1NC(=O)CN1CCN(S(=O)(=O)N2CCCCC2)CC1,nt,i,i,i,nt,nt
COc1cc(S(=O)(=O)NCc2ccccn2)ccc1Cl,nt,i,i,i,nt,nt
CC(O)(c1ccc(F)c(F)c1)c1nc(-c2ccc(S(C)(=O)=O)cc2)cs1 (stereo not drawn),nt,i,i,nt,nt,nt
CCN(CC)CCNC(=O)c1ccc(NC(=O)c2cn(-c3ccccc3)nc2-c2cccs2)cc1,i,35,i,i,i,i
O=S(=O)(Cc1ccc(Cl)cc1)c1ccccc1-c1nnc(-c2ccc(Cl)cc2)o1,i,31,i,i,i,i
SMILES,TLR4 MyD88 comp,ABHD5-PLIN5 inh,NOD2 RIPK2 PPI,TLR9-MyD88 block,ABHD5-PLIN5 conf,HNF4 split-luc
CN(C)c1ccc(/C=C/C(=O)c2ccccc2O)cc1,i,i,i,i,nt,nt
COc1cccc(CNC(=O)C2CCC(=O)N(CCc3cccc(F)c3)C2)c1 (stereo not drawn),nt,i,i,i,nt,nt
O=C1OC(/C(=C\Nc2ccccc2)[N+](=O)[O-])c2ccccc21 (stereo not drawn),nt,42,i,i,i,26
CCSc1nc2ccccc2n1C(=O)/C=C\c1ccc(OC)c(OC)c1,i,40,i,i,77,60
Cc1ccc(C(=O)/C=C/c2ccccc2[N+](=O)[O-])cc1,i,51.7,i,i,84.5,78.1
C(=C\c1ccccc1)/CSc1nnc(-c2ccccn2)n1Cc1ccco1,i,34.1,i,i,i,44.0
